Source: PubChem BioAssay AID1498 (National Center for Advancing Translational Sciences (NCATS), 2009)
Records with an inconclusive call do not appear. Activity calls are given as the source filed them. Calls follow the shape of the full dose curve.

Assay: Confirmation Concentration-Response Assay for Modulators of Lamin A Splicing
Details: RFP activity: RFP channel at top concentration, at 46.1 µM; ratio activity: GFP/RFP ratio at top concentration, at 46.1 µM
Text: NCGC Assay Overview: Hutchinson-Gilford Progeria Syndrome (HGPS) is a pediatric premature aging disease caused by a spontaneous mutation in the lamin A/C (LMNA) gene. The mutation activates a cryptic splice site in the LMNA pre-mRNA which results in production of a pre-lamin A protein that cannot be processed properly. The mutant protein accumulates in the nucleus and negatively affects numerous cellular functions. Correction of the splicing defect in HGPS patient cells using a targeted oligonucleotide (exo11) leads to reversal of the cellular disease phenotypes. To identify small molecule modulators of aberrant LMNA splicing, a homogenous assay was constructed in HeLa cells that used a GFP containing minigene to report on correction of aberrant splicing in lamin A and a RFP (DsRed2) to report on cell viability, uniformity and nonspecific effects on the assay signal. This assay was adapted to laser-scanning microplate cytometry (Acumen, TTP Labtech) where miniaturization of the assay to a 1,536-well plate format was possible. Select compounds active in the primary screen (AID 1487) were chosen for confirmation based on potency, efficacy, SAR and activity in other assays in PubChem and at NCGC. References: Bowen, W. P.; Wylie, P. G. Application of Laser-Scanning Fluorescence Microplate Cytometry in High Content Screening. Assay Drug Dev Technol 2006;4:209-221. Scaffidi P, Misteli T. Reversal of the cellular phenotype in the premature aging disease Hutchinson-Gilford progeria syndrome. Nat. Med. 2005;11:440-445.
NCGC Assay Protocol Summary: Reagents/Controls: Stable clones expressing DsRed2 and lamin A-EGFP were generated by Cell and Molecular Technologies in S3 HeLa cells. HeLa cells were prepared for the assay when they were 70-90% confluent. The cells were counted and resuspended in Opti-MEM I (no phenol red; Gibco), 2% FBS, 1% penicillin/ streptomycin (Gibco) at concentration of 120 cells/uL concentration. The suspension was passed through a Falcon basket filter with pore size 40um (Beckton Dickson). Control titrations: column […] 1536-well plate contained a sixteen point titration (1:2 dilutions) in duplicate of ancitabine (Sigma: A8598) beginning at 40 uM final concentration. Column 2 contained a sixteen point titration (1:2 dilutions) of cycloheximide beginning at 1.4 mM final concentration. Column 3 contained ancitabine at 40 uM and column 4 contained was the vehicle control (0.5% DMSO final concentration). Assay Steps: 5 uL of HeLa cells were plated in Aurora LoBase black clear bottom (cyclic-olefin polymer) 1536-well plates at a final density of 600 cells/well. Controls and library compounds were added with a 1536-well pin array using the Kalypsys pin-tool. The plates were then incubated for 48 hrs in a cell-culture incubator (37 °C; 5% CO2, 98% humidity). Following incubation the plates were read on the Acumen Explorer using the 488 nm laser. Data was collected on objects between 10 and 100 um in size. Cell objects were defined by a 15 um width x 10 um depth filter. The ratio of the total object intensity in PMT1 (500-530 nm emission; GFP) over PMT3 (575-640 nm emission; RFP) was calculated for analysis. Keywords: NIH Roadmap, MLSCN, MLI, MLSMR, qHTS, NCGC, lamin A, Progeria, RNA splicing.

## CN1C(=O)CCS(=O)(=O)[C@@H]1c1ccc(Cl)cc1
  RFP activity: -19.9%
  outcome: inactive
  ratio activity: -2.66%

## c1ccc(C2OCCN3CCCCC23)cc1 (stereo unspecified)
  RFP activity: -2.54%
  outcome: inactive
  ratio activity: -7.51%
